Rows were chosen to be rich in hits. Some 2.7% of all compounds tested hit in one or more screens of this group.
eIF4E 4G PPI: eIF4E/eIF4G interaction inhibition in translation initiation | TR-FRET eIF4E-eIF4GI(517-606) binding, 2 h | inhibition, % at 21.7 µM | 220,000 compounds, 0.37% hits | AID 782;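 active means inhibition above about 30%, limit read from the data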;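 further: 0% = full FRET control wells and 100% = background wells lacking eIF4GI fragment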
Target sequence (P63073 whole entry, looked up, the tested form may be a part): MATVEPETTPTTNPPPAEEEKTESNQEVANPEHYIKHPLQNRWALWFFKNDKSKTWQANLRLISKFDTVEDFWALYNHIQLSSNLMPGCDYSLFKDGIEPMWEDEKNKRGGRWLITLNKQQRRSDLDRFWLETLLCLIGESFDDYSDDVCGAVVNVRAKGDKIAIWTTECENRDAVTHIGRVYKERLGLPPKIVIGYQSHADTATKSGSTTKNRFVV
Target sequence (Q04637 whole entry, looked up, the tested form may be a part): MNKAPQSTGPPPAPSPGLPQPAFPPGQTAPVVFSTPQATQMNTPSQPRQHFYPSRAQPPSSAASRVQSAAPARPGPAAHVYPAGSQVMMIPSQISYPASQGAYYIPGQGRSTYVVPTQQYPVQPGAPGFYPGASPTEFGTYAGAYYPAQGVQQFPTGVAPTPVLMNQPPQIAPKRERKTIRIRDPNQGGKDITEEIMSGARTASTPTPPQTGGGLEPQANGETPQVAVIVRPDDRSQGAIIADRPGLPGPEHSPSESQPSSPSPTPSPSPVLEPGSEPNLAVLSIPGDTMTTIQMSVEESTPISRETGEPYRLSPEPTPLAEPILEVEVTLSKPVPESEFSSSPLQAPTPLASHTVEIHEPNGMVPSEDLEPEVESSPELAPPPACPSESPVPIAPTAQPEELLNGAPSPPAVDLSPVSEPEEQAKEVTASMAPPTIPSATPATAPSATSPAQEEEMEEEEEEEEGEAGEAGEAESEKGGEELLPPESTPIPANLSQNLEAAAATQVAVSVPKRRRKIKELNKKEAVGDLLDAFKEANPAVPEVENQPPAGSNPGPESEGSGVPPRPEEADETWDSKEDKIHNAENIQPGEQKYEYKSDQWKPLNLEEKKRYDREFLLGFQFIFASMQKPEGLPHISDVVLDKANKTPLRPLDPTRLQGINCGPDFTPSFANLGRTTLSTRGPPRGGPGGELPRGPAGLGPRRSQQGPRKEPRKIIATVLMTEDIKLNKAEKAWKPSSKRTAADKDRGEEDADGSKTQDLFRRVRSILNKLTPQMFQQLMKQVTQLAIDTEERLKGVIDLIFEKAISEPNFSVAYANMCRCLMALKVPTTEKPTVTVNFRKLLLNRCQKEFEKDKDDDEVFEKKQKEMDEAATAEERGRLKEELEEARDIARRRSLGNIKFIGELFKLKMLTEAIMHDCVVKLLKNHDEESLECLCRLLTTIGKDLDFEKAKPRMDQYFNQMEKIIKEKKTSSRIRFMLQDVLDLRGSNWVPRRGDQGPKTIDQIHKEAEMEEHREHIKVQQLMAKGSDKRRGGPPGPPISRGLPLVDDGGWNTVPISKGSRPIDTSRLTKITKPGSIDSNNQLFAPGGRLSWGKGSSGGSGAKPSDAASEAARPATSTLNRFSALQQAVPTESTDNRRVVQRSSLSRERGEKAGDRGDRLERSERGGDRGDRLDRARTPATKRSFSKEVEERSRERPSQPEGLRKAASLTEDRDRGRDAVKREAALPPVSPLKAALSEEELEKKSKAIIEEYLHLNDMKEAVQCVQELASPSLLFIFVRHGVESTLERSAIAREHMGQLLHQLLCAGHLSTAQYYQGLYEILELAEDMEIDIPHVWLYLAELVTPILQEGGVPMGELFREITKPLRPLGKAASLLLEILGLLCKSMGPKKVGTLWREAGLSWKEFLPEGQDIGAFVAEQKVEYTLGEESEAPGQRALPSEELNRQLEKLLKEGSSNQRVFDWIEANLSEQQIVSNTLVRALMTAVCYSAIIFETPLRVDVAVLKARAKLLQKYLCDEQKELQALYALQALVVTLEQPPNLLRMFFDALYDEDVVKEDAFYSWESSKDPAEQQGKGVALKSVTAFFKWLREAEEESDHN
14-3-3 Bad inh: disrupts binding of bovine 14-3-3 zeta to phospho-Bad peptide | P63103 | TR-FRET 14-3-3zeta/Dy647-pBad peptide displacement, 1 h | inhibition, % at 21.7 µM | 220,000 compounds, 0.71% hits | AID 781;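 active means inhibition above about 70%, limit read from the data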;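 further: 0% = full 14-3-3 plus peptide FRET controls and 100% = background without 14-3-3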
Mcl-1 Bim block: human Bim-Mcl-1 interaction inhibition | Q07820 | Bead-based flow cytometry, Bim peptide-Mcl-1 binding | inhibition, % at 10 µM | 190,000 compounds, 0.1% hits | AID 1009; in the data active means inhibition above about 40%;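 further: 0% = no compound tracer wells and 100% = peptide blocker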
Mcl1 Bid PPI: disrupts binding of human Mcl-1 to Bid peptide; TR-FRET Mcl-1/Bid-Dy647 peptide binding, 1536-well; AID 1021; inhibition, % at 21.7 µM; 220,000 compounds, 0.97% hits; Q07820;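 active means compounds that cut the binding signal by more than half at the single screening dose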;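 further: His-tagged Mcl-1 with europium anti-His antibody binding Bid BH3 peptide; 0% = Mcl-1 plus peptide wells and 100% = peptide-only wells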
Pf gamet viab: inhibitors of late stage P. falciparum gametocyte viability; P. falciparum stage V gametocytes, ATP luminescence, 24 h; inhibition, % at 10.9 µM; 150,000 compounds, 0.065% hits;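 active means inhibition above the mean plus 3 SD of compounds within the control limits, set per campaign, cut at about 38% in these data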;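 further: 0% = DMSO wells and 100% = medium only without gametocytes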
Mcl1-Noxa inh: disrupts binding of human Mcl-1 to Noxa peptide. TR-FRET Mcl-1/Noxa peptide binding, 2 h. Q07820. AID 1022. inhibition, % at 21.7 µM. 220,000 compounds, 1.5% hits;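 active means compounds that cut the protein-peptide binding signal by more than 50% relative to plate controls in a single-dose test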;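 further: His-tagged Mcl-1 with rhodamine Noxa BH3 peptide and terbium anti-His antibody; 0% = Mcl-1 plus Noxa peptide wells and 100% = peptide-only wells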
* hit, by the source's call; x = not tested or not shown.

SMILES	eIF4E 4G PPI	14-3-3 Bad inh	Mcl-1 Bim block	Mcl1 Bid PPI	Pf gamet viab	Mcl1-Noxa inh
Cc1ccc(-c2n[nH]c(=S)n2/N=C/C=C\c2ccccc2[N+](=O)[O-])cc1	-13.2	39.4	-2.0	-26.8	-10.5	-14.7
CCOC(=O)c1sc2ncn(/N=C/c3ccc(O)c(OC)c3)c(=O)c2c1C	9.4	13.4	0.0	15.1	8.1	53.1*
CC(C)c1c(C#N)c(N)nc(SCC(=O)c2cc3ccccc3oc2=O)c1C#N	-3.5	-0.6	0.0	-17.7	x	-12.1
Cc1[nH]c2ccccc2c1C(=O)C(=O)N1CCN(C(=O)c2ccco2)CC1	0.8	-7.7	-1.0	-27.1	-29.2	1.1
CSc1nc2ccc3nc(NC(=O)c4ccccc4)sc3c2s1	0.3	21.1	0.0	54.8*	x	29.1
CCOC(=O)[C@H]1[C@H]2COc3ccc(C)cc3[C@@H]2N2C(=O)c3cc(C)ccc3NC(=O)[C@@]12C	x	x	x	x	8.5	x
O=C(Nc1ccc(S(=O)(=O)Nc2nccs2)cc1)/C(=C/c1ccccc1Cl)NC(=O)c1ccccc1	-9.2	5.6	-12.0	-68.4	15.2	93.6*
O=C(CP(=O)(c1ccccc1)c1ccccc1)Nc1nc2ccc(Cl)cc2s1	-0.8	45.8	x	96.9*	9.5	11.5
Cc1nc2ccccc2n1CC(=O)NC1CCCC1	1.0	71.0*	-2.0	-7.9	22.7	16.2
COC(C[C@@H]1O[C@@H]1[C@H](O)[C@@H](C)OCc1ccccc1)OC	x	x	x	x	-12.0	x
CCN(CC)C(=O)CC(c1cc(OC)c(OC)c(OC)c1)c1c(OC)cc(OC)c2c(-c3ccccc3)cc(=O)oc12 (configuration not stated)	34.5*	61.5	x	-92.8	x	96.1*
Cc1ccccc1Nc1nnc(SCC(=O)NCc2ccco2)s1	4.1	-0.9	-3.0	-20.5	x	60.6*
Cc1nc(S/C(=C\c2ccc(OCc3ccccc3Cl)cc2)C(=O)O)n[nH]1	-5.7	4.7	-3.0	-36.0	x	-27.0
CCN(CC)c1ccc(NC(=O)c2cc3ccccc3o2)c(C)c1	-10.4	53.7	-2.0	-12.6	25.3	50.7*
CC(C)n1c(O)c(N=NC(=O)Cc2csc(N3CCOCC3)n2)c2ccccc21	3.5	-21.3	-2.0	-17.9	4.4	21.4
O=C(c1ccc(SCc2cccc(Br)c2)c([N+](=O)[O-])c1)N1CCN(c2ccccn2)CC1	-4.3	-2.8	0.0	-2.9	-16.9	-1.3
CC(C)(O)C#Cc1ccc(CN2CCN(C3CCCC3)C(CCO)C2)cc1 (configuration not stated)	-7.4	-8.5	-1.0	-19.4	20.5	-14.8
C/C(=N/NC(=O)c1cc2ccccc2cc1O)C1C(=O)c2ccccc2C1=O	3.0	8.0	3.0	2.4	7.6	91.8*
Cc1oc2c(O)c(O)ccc2c(=O)c1-c1ccccc1	-20.7	-4.1	x	-37.6	x	71.0*
O=C(O)c1ccc2nc(-c3ccccc3)c(-c3ccccc3)nc2c1	-6.4	-4.9	-6.0	-12.6	x	12.1
CCc1c(C(=O)N2CCN(c3ccccc3F)CC2)[nH]c(C)c1C(C)=O	-2.0	-15.6	2.0	-19.8	x	2.0
CC1CCc2c(C(=O)Nc3ccc(N4CCOCC4)cc3)csc2C1 (configuration not stated)	7.8	4.9	-1.0	-2.8	14.5	67.0*
N#CCCN(C(=O)CSc1nc(-c2ccccc2)cn1N)c1ccc(F)cc1	1.5	0.3	-1.0	-4.8	x	20.4
O=C(CNC(=O)c1cccs1)NCC(=O)OCc1ccccc1Br	0.2	-1.4	-2.0	3.5	-6.4	14.5
c1ccc(OCc2nnc3sc(-c4cccs4)nn23)cc1	27.0	19.6	-12.0	16.6	x	0.6
SMILES	eIF4E 4G PPI	14-3-3 Bad inh	Mcl-1 Bim block	Mcl1 Bid PPI	Pf gamet viab	Mcl1-Noxa inh
O=C(/C=C/c1ccccc1)NC(=S)Nc1ccc(N2CCOCC2)cc1	2.4	-9.7	-2.0	-50.5	x	16.9
Cc1cccc(-n2c(=O)c3c4c(sc3n3c(=S)[nH]nc23)CCC4)c1	31.6*	-3.8	7.0	-48.5	-1.2	9.0
CCC(CC)C(=O)NCc1ccc(OC)cc1	5.8	75.5*	0.0	-1.9	21.5	-12.1
O=[N+]([O-])c1ccccc1/C=C/C=N/n1c(-c2ccccc2)n[nH]c1=S	2.2	7.0	-3.0	-32.9	0.5	73.4*
CCN(CC)C(=O)CC(c1ccc(N(C)C)cc1)c1c(O)cc(OC)cc1OC (configuration not stated)	-1.5	-5.9	x	-91.2	-4.5	-8.6
COc1cc(/C=C2\SC(=S)N(C(Cc3ccccc3)C(=O)O)C2=O)ccc1O (configuration not stated)	1.1	9.6	x	55.5*	-4.4	18.7
CCN(CC)c1ccc(NC(=O)c2c(OC)cccc2OC)c(C)c1	1.2	-1.4	0.0	-34.1	x	16.1
Cc1nn(CC(=O)N/N=C/c2ccc3c(c2)OCO3)c(C)c1Br	3.3	80.5*	-7.0	-13.1	-2.3	-4.5
COC(=O)CCSCC(=O)Nc1ccc(C)c(S(=O)(=O)N2CCCCC2)c1	-1.5	6.5	x	-51.9	21.5	5.2
COc1ccc(N/N=C(\C=N\O)C(=O)c2ccc(OC)cc2)cc1	1.7	2.3	-9.0	-43.5	8.9	-13.4
COc1ccc(Cc2nnc(NC(=O)Cc3cccs3)s2)cc1OC	36.8*	63.0	0.0	75.8*	-13.4	96.4*
O=[N+]([O-])c1ccc(C2Nc3cccc4cccc(c34)N2)cc1	6.0	1.2	-9.0	-63.6	-18.0	67.4*
COc1ccc(CN2C(=O)CN=C2Nc2cccc(C)c2C)cc1	22.5	81.9*	-1.0	-9.7	-22.0	22.7
CCc1ccc(/C=C2\Oc3cc(OS(C)(=O)=O)ccc3C2=O)cc1	2.8	-3.8	0.0	2.6	1.6	-1.2
COc1ccc(C(=O)CSc2nnc(CN3CCCC3)n2-c2ccc(F)cc2)c(OC)c1	-3.5	-17.6	-9.0	-4.1	x	52.7*
CN(C)c1ccc(/C=C/C(=O)c2cc(Cl)ccc2O)cc1	2.1	-14.5	x	-41.5	x	20.1
O=C1OC(c2ccccc2)=N/C1=C\N1CCCCC1	-2.9	-3.1	-3.0	-29.4	2.6	15.4
Cc1cccn2c(CN[C@H]3CCCCNC3=O)c(C(=O)N3CCOCC3)nc12	3.4	5.2	0.0	-20.6	11.4	8.1
CCC1(C)Cc2c(sc3nnn(CC(=O)Nc4ccccc4C)c(=O)c23)CO1 (configuration not stated)	0.1	-5.1	0.0	18.6	x	53.5*
CC(=O)Nc1ccc(S(=O)(=O)Nc2nc3ccccc3nc2Nc2ccc(N)cc2)cc1	-3.7	0.4	x	-144.7	-16.6	58.0*
CC(C)(O[C@@H]1O[C@H](CO)[C@@H](O)[C@H](O)[C@H]1O)[C@@H]1CC=C(C(=O)O)CC1	x	x	x	x	-3.4	x
COc1ccc(Oc2cnn(-c3ccccc3)c(=O)c2Br)cc1	-2.2	-1.4	0.0	-0.1	-12.9	-7.0
